# In the library only some 4.3% were active in any assay of this set; here they are far more common.
# KKLEB cytotox = counter-screen for CF NF-kB inhibitors: cytotoxicity | AID 602141 | activity change (cytotoxicity), % at 5 µM | KKLEB CF airway cells viability, ATPlite luminescence, overnight; hits give low values; cells stimulated with P. aeruginosa culture filtrate | 360,000 tested, 0.36% active;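 active = corrected activity change at or below -50% at 5 µM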
# CF NFkB inh = blocks PAF-induced NF-kB reporter in cystic fibrosis cells. KKLEB NF-kB-GFP reporter, GFP fluorescence overnight. inhibition, % at 5 µM. 360,000 tested, 0.86% active. AID 588850;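 active = at least 50% inhibition at 5 µM, scaled per plate between neutral and stimulator controls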;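 also: PAF is a Pseudomonas aeruginosa culture filtrate used as stimulus; plate controls were PAF-stimulated DMSO wells for no effect and unstimulated DMSO wells for full effect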
# HIF-2a inh = blocks HIF-2a reporter activity. 786-0 RCC cells HIF-2a reporter, luciferase luminescence, overnight. inhibition, % at 18.8 µM. 360,000 tested, 0.72% active. AID 624352;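 active = inhibition of the luminescence signal of 40% or more relative to plate controls, in a single-dose primary screen at 18.75 µM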
# TRPM1 prom inh = MITF TRPM1 promoter inhibition in SK-MEL-5 cells; SK-MEL-5 TRPM1 promoter luciferase, 24 h; inhibition, % at 12.5 µM; 330,000 tested, 0.83% active; AID 488899;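 active = mean inhibition across replicates of 60% or more, whatever share of single replicates reaches that level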
# Peg3 promoter = reduces Peg3 promoter-driven luciferase expression in HeLa | 360,000 tested, 1.7% active | AID 588405 | inhibition, % at 20 µM | HeLa PEG-Prom luciferase reporter, luminescence, overnight;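 active = inhibition of at least 50% at 20 µM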
# CHOP inh = inhibitors of CHOP induction in ER stress response; CHO-K1 CHOP-promoter luciferase, tunicamycin-induced, 15-18 h; inhibition, % at 10 µM; 220,000 tested, 3.8% active; AID 2732;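 active = compounds that reduced the stress-induced luciferase reporter signal by more than about 70% of percent inhibition, limit read from the data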;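 also: 0% = tunicamycin plus vehicle and 100% = wells without tunicamycin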
# An asterisk follows results filed as active; · = no result given.
SMILES,KKLEB cytotox,CF NFkB inh,HIF-2a inh,TRPM1 prom inh,Peg3 promoter,CHOP inh
O=C(CN1C(=O)/C(=C2\SC(=S)N(C3CCS(=O)(=O)C3)C2=O)c2ccccc21)Nc1ccccc1 (stereo unspecified),-6,53*,5,13,-1,20
CC(=O)Nc1nc(-c2ccc([N+](=O)[O-])cc2)cs1,22,-32,-62,-18,-38,8
CSc1ncc(Cl)c(C(=O)Nc2cccc3ccccc23)n1,-5,10,-1,9,9,5
CC(=O)Nc1ccc(OS(=O)(=O)c2cc(Cl)ccc2C)cc1,-9,-7,7,-1,26,16
CS(=O)(=O)Nc1ccc(C2=NN(S(C)(=O)=O)C(c3ccc4c(c3)OCO4)C2)cc1 (stereo unspecified),18,-24,-189,-43,-212,-18
CC(=O)c1ccc(Nc2nc(C(N)C3CCCCC3)cs2)cc1 (stereo unspecified),0,4,6,·,5,·
c1ccc(-n2ncc3cccnc32)cc1,4,9,-10,-14,-8,5
O=C(COC(=O)/C=C/c1cccc(F)c1)Nc1ccc(Cl)cn1,3,10,16,-6,11,73*
COC(=O)CSc1nc(C)c(C(C)=O)cc1C#N,1,-2,18,-11,2,14
Nc1c(-c2ccc(Cl)cc2)cnn1-c1cccc([N+](=O)[O-])c1,-1,14,-263,-35,-134,78*
CCOc1ccc(-c2nnc(NC(=O)c3ccc(OCC(C)C)c(OC)c3)o2)cc1,-6,9,-74,-1,-23,91*
OCCN1CCN(c2ncnc3c2ncn3[C@H]2CN(Cc3ccc(F)cc3)C[C@@H](CO)O2)CC1,18,-19,-1,·,-6,·
CCOC1=C2[C@H](c3ccccc3Cl)N(S(=O)(=O)c3ccc(C)cc3)C[C@H]2C(C#N)(C#N)C(C#N)(C#N)C1,-14,32,61*,·,50,·
COCCNC(=O)C(=O)N/N=C/c1ccccc1C(F)(F)F,-7,6,6,0,-9,19
CC1=CC(C)(C)NC(=S)N1c1cccc2cc(S(=O)(=O)O)ccc12,3,4,9,13,-8,7
CC(C)CN(CC(C)C)CC(O)COc1ccccc1Br (stereo unspecified),-13,17,23,-7,0,85*
Cc1ccc(C(=O)CSc2nnc(-c3c[nH]c4ccccc34)o2)cc1,10,-14,-23,4,-12,95*
COCCNC(=O)/C(C#N)=c1\s/c(=C\c2ccccc2OC(F)F)c(=O)n1Cc1ccccc1,·,·,·,·,·,95*
COc1cc2c(c(OC)c1OC)-c1ccc(OC)c(=O)cc1C(NC(=O)c1ccccc1)CC2 (stereo unspecified),-3,45,23,33,-50,·
CCOC(=O)C1=C(C)N(CCC(=O)O)C(=O)NC1c1ccccc1Cl (stereo unspecified),-8,-9,17,-5,-12,·
CCCC(O)(c1ccc(Br)cc1)C(CN1CCOCC1)c1ccc(Cl)cc1 (stereo unspecified),-11,18,7,-3,58*,·
Cc1c(NC(=O)CN2C(=O)NC(C)(c3ccccc3)C2=O)c(=O)n(-c2ccccc2)n1C (stereo unspecified),5,-7,7,7,4,82*
NC(=O)[C@H]1CC2(CC(c3cccc(NC(=O)COc4ccc(Cl)cc4)c3)=NO2)CN1C(=O)c1ccc(Cl)cc1 (stereo partly specified),-19,18,-63,-1,-14,95*
COCCCN(C(=O)c1ccco1)c1nc(-c2ccc(OC)cc2)cs1,-4,7,-126,-6,-25,·
O=C(NCCC(=O)N1CCC2(CC1)NCCc1[nH]cnc12)c1cccc(Br)c1,6,-17,6,3,4,·
SMILES,KKLEB cytotox,CF NFkB inh,HIF-2a inh,TRPM1 prom inh,Peg3 promoter,CHOP inh
CCN(C(=O)COC(=O)C1CCN(S(=O)(=O)c2c(Cl)cccc2Cl)CC1)C1CCCCC1,3,-7,18,-3,-8,·
CNC(=O)C1Cc2ccccc2CN1S(=O)(=O)c1cccs1 (stereo unspecified),3,-10,2,10,51*,6
Nc1c(C(=O)NCc2ccccc2)c2nc3ccccc3nc2n1-c1ccc2c(c1)OCO2,-21,-9,-29,3,42,79*
C/C(=N\NC(=O)C(c1ccccc1)c1ccccc1)c1ccccn1,-9,15,34,·,97*,53
CC(O)CNc1nc(N)[nH]c(=O)c1N=Nc1ccccc1 (stereo unspecified),-10,24,-11,-1,8,·
CC(NC(=S)Nc1ccc(OC(F)F)c(Cl)c1)C(C)(C)C (stereo unspecified),-33,17,-15,-5,25,70

# Assay outcomes (PubChem)
